For one molecule, outcome results are on record in PubChem BioAssay AID652020 (National Center for Advancing Translational Sciences (NCATS), 2013).

This is one part of the list. Inconclusive results are not listed. Calls of active or inactive are those of the source. The call rests on the fitted dose curve; in most records, active means well fitted curve in the direction sought with a large enough effect; inconclusive means small, poorly fitted or top-dose-only effect, or another doubt; inactive means no such curve, though single readings can be large or run the other way.

This assay concerns the target Glutathione reductase, mitochondrial (Homo sapiens) (UniProt P00390). As to the kind of experiment: qHTS Assay for Inhibitors of Mammalian Selenoprotein Thioredoxin Reductase 1 (TrxR1): Counterassay in Glutathione Reductase (GR). An excerpt:
The selenoprotein thioredoxin reductase (TrxR; EC 1.8.1.9) is a FAD containing homodimeric pyridine nucleotide-disulfide oxidoreductase with many cellular roles. Together with NADPH and its prime substrate thioredoxin (Trx), the enzyme forms the core of the Trx system. The mammalian Trx system exerts a wide spectrum of functions including redox regulation, antioxidant defense, regulation of transcription factors as well as support of cell growth and replication. Many of these functions involve the reduction of Trx, which may subsequently reduce a number of different substrates including ribonucleotide reductase, peroxiredoxins or NFkB. Mammalian TrxR itself also has a broad substrate specificity, reducing both protein and non-protein substrates, including low molecular weight compounds such as dehydroascorbate, lipoic acid, ubiquinone, and juglone. […]
Three microliters of reagents (100 microM NADPH and 60 nM hGR or 100 microM NADPH as no-enzyme control) was dispensed into 1,536-well black clear-bottomed plates (Buffer: 0.1 M potassium phosphate, pH 7.4/10 mM EDTA, 0.01 % Tween-20). […] The plate was transferred to a ViewLux high-throughput CCD imager (Perkin-Elmer, Wellesley, MA) where kinetic measurements (one read per 5 min for 6 reads, total time 25 min) of the TNB absorbance was acquired using a 405 excitation filter.

Chain of Glutathione reductase, mitochondrial (Homo sapiens) (P00390 whole entry, looked up): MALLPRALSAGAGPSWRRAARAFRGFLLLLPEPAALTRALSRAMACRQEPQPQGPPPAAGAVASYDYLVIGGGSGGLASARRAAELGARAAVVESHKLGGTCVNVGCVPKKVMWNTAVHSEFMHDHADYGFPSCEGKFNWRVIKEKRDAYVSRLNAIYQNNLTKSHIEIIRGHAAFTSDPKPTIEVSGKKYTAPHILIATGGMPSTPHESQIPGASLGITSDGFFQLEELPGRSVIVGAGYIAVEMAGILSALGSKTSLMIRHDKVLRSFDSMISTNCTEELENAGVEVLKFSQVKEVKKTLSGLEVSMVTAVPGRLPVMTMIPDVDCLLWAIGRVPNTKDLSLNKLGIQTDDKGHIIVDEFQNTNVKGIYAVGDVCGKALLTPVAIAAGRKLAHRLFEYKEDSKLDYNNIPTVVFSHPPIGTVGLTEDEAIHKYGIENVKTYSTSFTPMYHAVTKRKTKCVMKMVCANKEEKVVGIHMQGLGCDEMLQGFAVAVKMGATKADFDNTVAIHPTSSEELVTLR

Turning to `COc1ccc(-c2nc(CS(=O)CC(=O)N3CCC4(CC3)OCCO4)c(C)o2)cc1` (stereo unspecified), the call was inactive.
